# Only some compounds are listed: those with a hit (about 8.5% of all), similar ones and a draw of the others.
# NPSR antag = blocks cAMP signaling of the human neuropeptide S receptor; Q6W5P4; CHO-NPSR cells, cAMP TR-FRET, antagonist mode; 220,000 tested, 1% active; AID 1461; Potency, µM (top dose mostly 38.3 µM), without a hit: at the top dose activity change, negative = inhibition, most hits filed as inhibitors; active = well fitted curve in the direction sought with a large enough effect; inconclusive = small, poorly fitted or top-dose-only effect, or another doubt; inactive = no such curve, though single readings can be large; an effect the other way counts as inactive or inconclusive; note: potency is the fitted concentration of half-maximal effect; nearly all actives have a fitted effect of over 50% in size
# ALDH1A1 block = inhibitors of human aldehyde dehydrogenase 1A1; P00352; Purified ALDH1A1, NADH fluorescence, propionaldehyde substrate; Potency, µM (series often up to 75.3 µM), without a hit: at the top dose activity, negative = inhibition, hits mostly inhibitors; 220,000 tested, 7.3% active; AID 1030;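 note: potency is the fitted concentration of half-maximal effect; plate controls were no enzyme wells and a reference inhibitor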
# Sfp inh = Sfp phosphopantetheinyl transferase inhibition. Q9F4F7. Biochemical Sfp PPTase activity, qHTS. Potency, µM, for the others: largest response in the series, negative = inhibition, hits mostly inhibitors. 310,000 tested, 3.5% active; active = well fitted curve in the direction sought with a large enough effect; inconclusive = small, poorly fitted or top-dose-only effect, or another doubt; inactive = no such curve, though single readings can be large; an effect the other way counts as inactive or inconclusive;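 note: the enzyme is Sfp with the accession as filed and its product quenches rhodamine fluorescence; potency is the fitted concentration of half-maximal effect; 0% = enzyme reaction without inhibitor and -100% = no enzyme wells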
#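 Buffer: 50 mM Hepes-Na pH 7.6, 10 mM MgCl2, 0.01% Nonidet P-40, 0.01% BSA. Enzyme 15 nM, pre-exposed to compound 15 min; substrates then added and fluorescence change tracked over 30 min.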
# KDM4E inh = JMJD2E (human) inhibition | Potency, µM (highest dose often 57.1 µM), for inactives: top-dose activity change, negative = inhibition, usual class: inhibitors | JMJD2E catalytic domain, FDH-coupled NADH fluorescence (FDH is formaldehyde dehydrogenase) | B2RXH2 | 230,000 tested, 1.6% active;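 note: potency is the fitted concentration of half-maximal effect; 0% = wells with enzyme and -100% = buffer wells without enzyme; nearly all actives have a fitted effect of over 50% in size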
# Target sequence (B2RXH2 1-337 limits assumed): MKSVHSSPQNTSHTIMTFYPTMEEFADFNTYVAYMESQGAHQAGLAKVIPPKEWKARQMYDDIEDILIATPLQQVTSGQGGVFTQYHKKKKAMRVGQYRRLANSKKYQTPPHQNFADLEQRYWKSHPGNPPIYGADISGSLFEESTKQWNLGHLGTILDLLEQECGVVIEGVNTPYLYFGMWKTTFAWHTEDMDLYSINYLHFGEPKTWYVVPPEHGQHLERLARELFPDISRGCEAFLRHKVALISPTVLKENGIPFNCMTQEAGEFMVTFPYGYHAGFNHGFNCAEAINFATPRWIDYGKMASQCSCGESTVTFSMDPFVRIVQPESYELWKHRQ
# GoLoco inh red = RGS12 GoLoco-Gai1 interaction inhibition. Gai1:RGS12 GoLoco peptide FP, rhodamine, 10 min. P63096. AID 880. Potency, µM (top dose mostly 61.6 µM), for the others: top-dose activity, negative = inhibition, most hits filed as inhibitors. 230,000 tested, 0.44% active; active = well fitted inhibition curve with a large enough effect, not every such curve was filed as active; inactive = no such curve, though single readings can be large or run the other way; note: potency is the fitted concentration of half-maximal effect; nearly all actives have a fitted effect of over 30% in size
# FBPA coupling cs = inhibits coupling enzyme system, counter-screen for aldolase hits. coupling enzyme system counterscreen, AmpLite Red fluorescence. activity change, negative = inhibition, % at 58.2 µM, hits read low. 290,000 tested, 0.67% active. AID 2472; in the data active = activity change below about -30%
#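 Fluorescence at 525 nm excitation and 598 nm emission measured inhibition of the coupled detection system without aldolase. Compounds (at 57.5 uM final) were preincubated 10 min at room temperature with coupling enzyme reagent before a 20 min substrate/AmpLite Red step.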
# * hit, by the source's call; ? = inconclusive; / = not tested or not shown; [ ] = remark or other dose. Unless noted, calls come from the whole dose curve; as a rule, active = well fitted inhibition curve with a large enough effect (not every such curve was filed as active); inconclusive = small, poorly fitted or top-dose-only effect, or another doubt; inactive = no such curve, though single readings can be large or run the other way. Unless noted, % is set by controls: 0 for no effect and ±100 for the full control effect.
SMILES,NPSR antag,ALDH1A1 block,Sfp inh,KDM4E inh,GoLoco inh red,FBPA coupling cs
CCCCCSc1nc2c(c(=O)[nH]c(=O)n2C)n1C(C)C,-5.8%,?,-6.5%,-2.2%,1.4%,2.8
Cn1cc(CCC(=O)NCCCc2ccccc2)c2ccccc21,/,/,3.4%,/,/,-1.7
COC(=O)c1cn[nH]c1NC(=S)Nc1ccc(Cl)c(Cl)c1,-8.2%[46.1 µM],?,56.2µM*,2.4%,16.6%,1.4
Cn1c(C(=O)N2CCN(c3ccc(F)cc3)CC2)cc2ccccc21,/,/,0.5%,/,/,0.6
COCCN(C(=O)COC(=O)c1sccc1C)c1c(N)n(Cc2ccccc2)c(=O)[nH]c1=O,/,/,-2.6%,/,/,/
Cc1ccc(C[n+]2cccc(-c3ccccc3)c2)c(C)c1,-1.7%,-7.9%,10.1%,2.2%,2.1%,-0.4
COc1ccc(-n2c(CNC(=O)c3ccc(S(=O)(=O)N4CCCC4)cc3)n[nH]c2=S)cc1,-4.7%[46.1 µM],10µM*,-2.1%,6.4%,6.6%,3.2
CCOc1ccccc1N(CC(=O)N1CCOCC1)S(=O)(=O)c1ccc(SC)cc1,-15.3%[46.1 µM],8.91µM*,14.7%,-0.1%,-0.4%,2.7
CN(Cc1ccco1)c1cc(-c2ccc3c(c2)OCO3)ncn1,/,?,-12.7%,/,-12.3%,-2.5
CCOC(=O)c1ccc(NC(=O)Cn2nnc(-c3ccccc3)n2)cc1,-0.8%[46.1 µM],25.1µM*,-13.3%,?,/,0.6
O=C1C2=C(Nc3ccccc3SC2c2ccco2)c2ccccc21 (stereo not given),?,6.31µM*,?,?,25.3%,-11.2
CSc1ccc(S(=O)(=O)NC2CC2)cc1,/,/,3.6%,/,/,-2.2
CC1=C/C(=N\OS(=O)(=O)c2ccccc2)C(C)=CC1=O,2.51µM*,?,-10.9%,13.0%,7.2%,-88.3*
O=Cc1ccc2ccc3cccnc3c2n1,/,/,-25.5%,/,/,-17.5
COc1cc(CNC(=O)C2CC2)ccc1OCc1ccccc1,/,/,9.6%,/,/,1.4
COc1ccc2c(CC(=O)NC3CCCc4ccccc43)coc2c1 (stereo not given),-11.0%[46.1 µM],?,6.9%,-20.2%,/,1.9
S=C(NCc1ccccn1)Nc1ccc(Cl)c(Cl)c1,?,11.2µM*,-29.4%,4.1%,-5.5%,0.7
CC1c2[nH]c3ccccc3c2C[C@H]2C(=O)N(CCCN(C)C)CC(=O)N12 (stereo not given in full),/,/,4.7%,/,/,0.8
Cc1ccc(/C=N/N2CCN(Cc3ccccc3)CC2)o1,-12.0%[46.1 µM],?,-25.3%,2.2%,7.7%,-1.7
C[C@@H](C(=O)Nc1nc2ccccc2s1)N1C(=O)C2CC=CCC2C1=O (stereo not given in full),-9.4%,22.8%,12.3%,-3.3%,10.5%,-0.8
Cc1nn(-c2ccccn2)c2c1C(=O)C(Br)CC2 (stereo not given),19.9%,11.2µM*,3.98µM*,-25.4%,-22.1%,-64.2*
COc1ccc(-c2ccc(F)cc2)cc1C1C2C=CCC(C)C2C(=O)N1Cc1ccccc1 (stereo not given),/,/,5.6%,/,/,5.0
CCOc1ccc(C(=O)CSc2nnc(C3CC3)n2C)cc1,4.4%[46.1 µM],7.94µM*,?,0.7%,-2.0%,-1.3
CNC1=C(Br)C(=O)c2ccncc2C1=O,/,-10.8%,-26.2%,0.6%,1.9%,-14.8
COc1cc(C2N(c3ccccc3)CCN2c2ccccc2)cc(OC)c1OC,17.6%[46.1 µM],?,-20.3%,?,2.5%,-36.4*
SMILES,NPSR antag,ALDH1A1 block,Sfp inh,KDM4E inh,GoLoco inh red,FBPA coupling cs
COc1ccc(C(=O)/C=C(\N)C(F)(F)F)c(O)c1,-20.3%[46.1 µM],8.91µM*,1.2%,-0.5%,6.2%,1.3
N=c1scc(-c2ccccc2)n1/N=C/c1ccco1,-0.3%,22.4µM*,?,-17.0%,14.7%,-0.9
COc1ccc(C(=O)n2nc(C)c(Br)c2C)cc1,-26.6%[46.1 µM],10µM*,15.9%,0.0%,-0.5%,2.5
O=C1CC(N2CCN(c3ccccn3)CC2)C(=O)N1c1ccc(F)cc1 (stereo not given),13.2%,1.9%,-7.8%,5.7%,-13.9%,4.7
CCN1CCN(S(=O)(=O)c2ccc(C(C)(C)C)cc2)CC1,/,/,11.7%,/,/,4.4
Cc1cc([N+](=O)[O-])c(C)cc1-c1ccc(/C=N/NC(=O)Cn2nnnc2N)o1,-0.8%,15µM*,20.5%,-0.5%,34.4%,-16.4
CC1(C)CC(=O)C=C(NC2=CC3OC(c4ccccc4)OCC3OC2=O)C1 (stereo not given),2.51µM*,2.9%,28.2µM*,-6.8%,-20.7%,0.5

# Source: PubChem BioAssay
